# PubChem BioAssay (NCI)
# Where “and” joins values, the source holds several entries; their conditions need not be identical. Equal values may be shown once. About 83,000 compounds went through this panel and 20% of them were active in at least one assay; those are over-represented in the sample as a whole.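 Assay: single dose, 48 h. Readout: percent growth (0 = no net growth; negative = cell death). Active: <10.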 Calls of active or inactive are those of the source.
# System: ACHN renal
# Assay: NCI-60 one-dose screen, 48 h (100 = growth as untreated, 0 = no growth, -100 = all killed)
# Settings: 10 µM unless noted
# Method: Growth inhibition of the ACHN human tumor cell line is measured as a screen for anti-cancer activity. Cells are grown in 96 well plates and exposed to the test compound for 48 hours. Compounds are tested at a single concentration, which is 10^-5 M for most compounds. The reported endpoint is percent growth (GI% or GIPRCNT), where numbers from 0 - 100% represent growth inhibition, and numbers from -100% - 0 represent cell death. For example, a value of 40 represents 60% growth inhibition. A value of 0 means no net growth occurred over the course of the experiment. A value of -40 indicates 40% of cells at the beginning of the experiment died by the end of the experiment. A value of -100 means all cells are dead at the end of the experiment.
# NCI-60 Human Tumor Cell Lines Screen was performed using the standard one-dose NCI protocol, which is described in more detail at https://dtp.cancer.gov/discovery_development/nci-60/default.htm.
# Compounds with GIPRCNT values below 10 were considered active. Activity score was based on GIPRCNT using the following formula: […]
# Score is 0 for GIPRCNT values of 100 or above, 50 for GIPRCNT values of 0, and 100 for GIPRCNT values of -100.
row,Compound,growth
1,C=C(C)[C@@H]1CC[C@]2(C(=O)N3CCN(C)CC3)CC[C@]3(C)[C@H](CC[C@@H]4[C@@]5(C)CC(CCCNC(C)=O)(CCCNC(C)=O)[C@H](OC(C)=O)C(C)(C)[C@@H]5CC[C@]43C)[C@@H]12,101% (inactive)
2,C=C1C(=O)O[C@H]2[C@H]1CC/C(COC(=O)NCc1ccc(Cn3c(=O)sn(CCCI)c3=O)cc1)=C\CC[C@@]1(C)O[C@@H]21,16.2% (inactive)
3,COc1cccc(C2C(C#N)=C(N)Oc3cc(OCCCCCC[P+](c4ccccc4)(c4ccccc4)c4ccccc4)ccc32)c1 (stereo not given),18% (inactive)
4,O=c1ccc2nc(-c3ccccn3)nn(-c3ccccc3)c-2c1,-84.7% (active)
5,COc1ccc(-c2[nH]c3ccccc3c2-c2ccc(OC)cc2)cc1,65.3% (inactive)
6,Cc1ccc(Nc2nc(-c3cc(O)c(C)c(C)c3O)cs2)cc1,99.1% (inactive)
7,O=C(Nc1ccc2ncsc2c1)c1csc(Nc2ccc3[nH]ncc3c2)n1,50.5% (inactive)
8,Cc1ccc(Cl)cc1N1CCN(C(=O)[C@@H]2C[C@@H]2c2ccc(F)cc2)CC1,93% (inactive)
9,Cc1ccc(-c2nc3nc(-c4ccccc4)nc(N4CCCNCC4)c3o2)cc1,-98.9% (active)
10,CCCCCCCCCCCCCCCC(=O)O[C@@H]1[C@@H](O)[C@@H](O)C([C@H](NC(=O)[C@@H]2C[C@@H](CCC)CN2C)[C@H](C)Cl)O[C@@H]1SC (stereo not given in full),95.4% (inactive)
11,COc1ccc2c(c1)oc1c(C)c3c(c(C)c12)C(=O)N(Nc1ccccc1)C3=O,99.4% (inactive)
12,Cc1ccc(C(=O)Nc2nc3c(s2)CN(Cc2ccccc2)CC3)cn1,100% (inactive)
13,O=C(NNC(=S)Nc1ccccc1)c1ccncc1,103% (inactive)
14,Cc1nc(-n2[nH]c(=O)ccc2=O)sc1N=Nc1ccccc1,99.5% (inactive)
15,Cc1ccc2[nH]c(=S)[nH]c(=O)c2c1,101% (inactive)
16,O=C1/C(=C/c2cn(-c3ccccc3)nc2-c2ccccc2)SC(=S)N1c1ccc(Cl)cc1,81.9% (inactive)
17,N#C/C(=C\c1ccccc1Cl)c1cc2ccccc2[nH]1,84.7% (inactive)
18,COc1ccc(-c2cc(-c3cccnc3)nc3sc4c(Cl)nnnc4c23)cc1OC,87.4% (inactive)
19,CN(C)C(=O)c1cc2cnc(Nc3ccc(-c4csc5c(=S)cc(N6CCOCC6)oc45)cc3)nc2n1C1CCCC1,6.64% (active)
20,COc1ccc(Oc2nc(Nc3ccc(N4CCOCC4)cc3)ncc2NC(=O)c2cccc(C(F)(F)F)c2)cc1,79.9% (inactive)

row,Compound,growth
1,CC(C)(C)c1cc(C(C)(C)c2ccccc2)cc(Cc2cc(C(C)(C)c3ccccc3)cc(C(C)(C)C)c2O)c1O,102% (inactive)
2,O/N=C(/c1ccccc1)c1ccc2c3c(cccc13)CC2,101% (inactive) and 94.5% (inactive)
3,O=C(Nc1ncc(Cc2cccc(C(F)(F)F)c2)s1)c1ccc2c(c1)OCCO2,29.8% (inactive)
4,O=C1/C(=C/c2ccccc2)CN(C(=O)C(Cl)Cl)C/C1=C\c1ccccc1,-74.6% (active)
5,COC1=CC(=O)C(OC)=C(O)C1=O,98.2% (inactive)
6,N#Cc1ccccc1OCC(=O)Nc1nc2c(s1)COc1ccccc1-2,102% (inactive)
7,CC(=O)c1c(C)nc(SCC(=O)Nc2ccc(Cl)cc2)n1-c1ccc(Cl)cc1,93.7% (inactive)
8,Nc1nc(Nc2cccnc2)sc1C(=O)c1ccccc1F,9.23% (active)
9,COc1cc(CO)cc2cc3ccccc3nc12,105% (inactive)
10,O=C(CCN1CCOCC1)Nc1cccc(-n2cc(-c3ccncc3)c(-c3ccc(Cl)c(O)c3)n2)c1,34.2% (inactive)
11,COc1ccc(C(=O)N/N=C/c2ccc(O)cc2O)cc1Nc1ccnc(C(F)(F)F)c1,35.8% (inactive)
12,Nc1ncc(-c2ccc3ncnc(N4CCc5ccc(Cl)cc54)c3c2)cc1C(F)(F)F,11% (inactive)
13,COc1ccc(C(=O)c2ccc(OC)c(OC)c2OC)cc1,42.5% (inactive) and 53.8% (inactive)
14,CCOc1ccc(C(=O)Cc2ccccc2)cc1,107% (inactive) and 115% (inactive)
15,O=C(CN1C(=O)S/C(=C\C(Cl)=C\c2ccccc2)C1=O)NCCCn1ccnc1,5.51% (active)
16,COc1ccc(C/C(C)=C(/c2ccc(OCCN3CCCCCC3)cc2)c2ccc(OC(=O)c3ccccc3)cc2)cc1,99.6% (inactive)
17,Cc1ccc(NC(=O)c2sc3nc(C)c(C(=O)c4ccccc4)cc3c2N)cc1,92.8% (inactive)
18,COc1ccc(-c2ccccc2)cc1-c1c(Nc2cc(Cl)cc(Cl)c2O)c(=O)c1=O,3.24% (active)
19,CC1(Cc2ccccc2)CC2=C(C(=O)O1)C(c1ccccc1)NC(=O)N2 (stereo not given),101% (inactive)
20,COc1ccc(-c2csc(NC(=O)CN3CCN(CCO)CC3)n2)cc1NS(=O)(=O)c1cccc2c(N(C)C)cccc12,87% (inactive)
